Test results: PubChem BioAssay (NCI)
This is part of a sample that, as a whole, favours compounds with a hit. Of some 83,000 tested, about 20% had one in any assay.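 Cell lines were cultured in 96-well plates, exposed to a single compound concentration, and assessed for percent growth 48 hours later.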 Calls of active or inactive are those of the source. How the source made its calls: active means growth percent below 10; inactive means the rest.

The compounds below were run on HL-60(TB) leukemia (assay: NCI-60 one-dose screen, 48 h (100 = growth as untreated, 0 = no growth, -100 = all killed)). Conditions: 10 µM unless noted.
In the case of `O=C1c2ccccc2C(=O)c2c(Nc3ccc(CCO)cc3)ccc(O)c21`, the growth is reported as 83.9% (inactive).
In the case of `COc1cc2c(cc1OCCCCCCN1CCN(CC(=O)Nc3ccc(Cl)cc3C(=O)c3ccccc3Cl)CC1)N=CC1CCCN1C2=O` (configuration not stated), the growth is reported as -85.8% (active).
With `O=C1c2ccccc2C(=O)c2sc(Nc3ccc(Cl)cc3)nc21` the growth was -10.8% (active).
In the case of `CC(C)(C)c1nc(-c2cccc(NS(=O)(=O)c3c(F)cccc3F)c2F)c(-c2ccnc(N)n2)s1`, the growth is reported as 35.1% (inactive).
With `O=C1NC(=O)/C(=C\c2ccncc2)N1` the growth was 119% (inactive).
For `Cc1ccn2c(-c3csc(Nc4cccc(O)c4)n3)c(C)nc2c1`, the growth was -19.4% (active).
For `Cc1ccc(C(F)(F)F)cc1N1CCN(C(=O)[C@H]2C[C@H]2c2ccc(C(F)(F)F)nc2)CC1`, the growth was 81.8% (inactive).
For `CC[C@]1(O)C[C@H]2CN(CCc3c([nH]c4ccccc34)C(C(=O)OC)(c3cc4c(cc3OC)N(C)[C@H]3[C@@](O)(C(=O)OC)[C@H](OC(C)=O)[C@]5(CC)[C@@H]6C[C@@H]6CN6CC[C@]43[C@@H]65)C2)C1` (some centres not stated), the growth was -30.9% (active).
`Cn1cc(C(=O)c2nc(-c3cn(C)c4ccc(F)cc34)no2)c2cc(F)ccc21` was tested, and the growth was 93.3% (inactive).
For `Cc1ccc(C(=O)c2ccc(CC(=O)N/N=C/c3cccc(O)c3O)n2C)cc1`, the growth was 4.13% (active).
For `CN(C)c1cccc2[nH]c(-c3[nH]ncc3Nc3ccnc(N)n3)nc12`, the growth was -42.7% (active).
For `CC(C)CCSc1nc(Nc2ccccc2)c(C#N)c(-c2ccc(F)cc2)n1`, the growth was 59.6% (inactive).
`CC(C)(C)C(=O)/C=C/c1ccc([N+](=O)[O-])cc1` was tested, and the growth was 75.2% (inactive).
For `COc1ccc(/C=N/Nc2c3ccccc3nc3ccccc23)cc1`, the growth was 92.9% (inactive).
In the case of `CCCSc1nc2ccc(C)cc2cc1/C=[N+](\[O-])c1ccccc1`, the growth is reported as 14.1% (inactive).
`C/C(=C(/c1ccc(Cl)cc1)c1ccc(OCCCN(C)C)cc1)c1ccc(Cl)cc1` was tested, and the growth was 72.9% (inactive).
With `NCCSC(C[N+](=O)[O-])c1ccccc1Cl` (configuration not stated) the growth was 31.8% (inactive).
`COc1ccc(S(=O)(=O)N(Cc2ccc3c(n2)C=CC(C)(C)O3)C2CCC2)cc1OC` was tested, and the growth was -13.5% (active).
For `C[C@H]1[C@H](C)CC[C@]2(C(=O)OCCCC[P+](c3ccccc3)(c3ccccc3)c3ccccc3)CC[C@]3(C)C(=CC[C@@H]4[C@@]5(C)CC[C@H](OC(=O)C(Cl)Cl)C(C)(C)[C@@H]5CC[C@]43C)[C@H]12`, the growth was -54.3% (active).
In the case of `CCC(C)C1NC(=O)C(NC(=O)c2c3nc4c(C(=O)NC5C(=O)NC(C(C)CC)C(=O)N6CCCC6C(=O)N(C)CC(=O)N(C)C(C(C)C)C(=O)OC5C)ccc(C)c4oc-3c(C)c(=O)c2N)C(C)OC(=O)C(C(C)C)N(C)C(=O)CN(C)C(=O)C2CCCN2C1=O` (configuration not stated), the growth is reported as -13.9% (active).
`O=C(O)C(C(=O)O)c1cccc2ccccc12` was tested, and the growth was 98.6% (inactive).
With `COc1cc(/C=C/C(=O)c2ccc(Nc3nc(Nc4ccc(F)cc4)nc(Nc4ccc(Cl)cc4)n3)cc2)cc(OC)c1OC` the growth was -32.1% (active).
In the case of `Cc1nn(-c2ccc([N+](=O)[O-])cc2)c2ncnc(NCCc3ccccc3)c12`, the growth is reported as 65.9% (inactive).
`CCCc1cc(=O)n2c(C(=O)Nc3cccc(C(=O)OCC)c3)c(C(=O)Nc3ccc(F)cc3)sc2n1` was tested, and the growth was 73.6% [30 µM] (inactive).
`CCCCN(CCCC)CCC(C)(O)c1cc2ccccc2c2ccccc12` (configuration not stated) was tested, and the growth was 83.7% (inactive).
`O=[N+]([O-])c1cccc(-c2nc3sccn3c2-c2ccnc(NCCCNS(=O)(=O)c3ccc(Br)cc3)n2)c1` was tested, and the growth was 19.2% (inactive).
`CC1=C2[C@@H](CC1)[C@]1(C)O[C@@](C3CC3)(C[C@H]1OC(=O)CO)[C@H]2OC(=O)/C=C/c1ccccc1` was tested, and the growth was 92.6% (inactive).
